Laboratory results reported in PubChem BioAssay AID1645855 (Buhrlage Lab, Dana-Farber Cancer Institute and Novartis …, 2021).
Out of some 47,000 compounds screened, about 3,100 (6.6%) were called active. This excerpt belongs to a sample that is enriched for actives. A number with no mark means an inactive call. Rule as the data show it: active = inhibition above about 30%; inactive = the rest.

biological target: Ubiquitin carboxyl-terminal hydrolase 17-like protein 5 (Homo sapiens) (UniProt A8MUK1); assay: inhibitors of human USP17 deubiquitinase (AID 1645855); conditions: purified USP17, Ub-rhodamine cleavage fluorescence, 3 h; at 50 µM; active compounds read high
Sequence (A8MUK1 whole entry, looked up): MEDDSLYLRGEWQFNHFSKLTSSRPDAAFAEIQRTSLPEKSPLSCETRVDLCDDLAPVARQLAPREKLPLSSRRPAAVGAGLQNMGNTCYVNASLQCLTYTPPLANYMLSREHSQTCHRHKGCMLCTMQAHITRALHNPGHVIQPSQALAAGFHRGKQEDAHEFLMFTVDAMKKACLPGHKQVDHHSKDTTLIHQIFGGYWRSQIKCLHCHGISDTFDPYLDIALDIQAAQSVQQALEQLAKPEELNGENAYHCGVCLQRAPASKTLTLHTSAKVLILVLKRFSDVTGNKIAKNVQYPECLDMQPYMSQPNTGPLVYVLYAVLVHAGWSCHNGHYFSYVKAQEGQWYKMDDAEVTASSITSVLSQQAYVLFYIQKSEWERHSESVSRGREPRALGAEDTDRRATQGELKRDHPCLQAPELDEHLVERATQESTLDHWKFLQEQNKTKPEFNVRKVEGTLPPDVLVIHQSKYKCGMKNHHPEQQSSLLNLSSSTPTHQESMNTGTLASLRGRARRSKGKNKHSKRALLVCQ

Row | SMILES | inhibition
1 | Cc1ccc(Nc2nc(C(=O)NCCN3CCCCC3C)cc3occc23)cc1Cl (stereo not drawn) | -11.2%
2 | Cc1ccc2[nH]cc(C(C(=O)O)N3CCN(c4ccc(C(F)(F)F)cn4)CC3)c2c1 (stereo not drawn) | -4.78%
3 | CCc1ccc(NC(=O)Cn2cnc(S(=O)(=O)N3CCOCC3)c2)cc1 | 24.3%
4 | COc1cccc(CC2(NC(=O)c3ccccc3)N=C3C=CC=CN3C2=O)c1OC (stereo not drawn) | 16.5%
5 | O=C(Cc1ccccc1)N1CCN(c2ccc(N3CCCC3)nn2)CC1 | 15%
6 | CCC(CC)C(=O)N1CCC(c2nc3c(nnn3Cc3ccccc3)c(=O)[nH]2)CC1 | 14.7%
7 | CN1C[C@@H](NC(=O)c2ccc(F)cc2)C[C@H]1c1nc(-c2cccnc2)no1 | -2.42%
8 | Cc1cccc(NC(=O)Cn2c(C)ncc(C(=O)NC3CCCC3)c2=O)c1C | 2.77%
9 | Cc1nnc2n1CC(c1cccc(NC(=O)Cn3ccnc3C(C)C)c1)CC2 (stereo not drawn) | 3.88%
10 | O=C(Cn1cc(S(=O)(=O)Cc2ccccc2Cl)c2ccccc21)N1CCCCCC1 | 42% (active)
11 | Clc1ccccc1SCc1nc2ccccc2[nH]1 | 6.98%
12 | Cc1nn(-c2ccccc2)c2[nH]c(=O)c(C#N)c(-c3ccco3)c12 | -26.6%
13 | C=C1CCC2[C@](C)(CCC[C@]2(C)C(=O)OC)[C@H]1CCc1ccoc1C[N+](C)(C)Cc1ccccc1 (stereo partly drawn) | 31.1% (active)
14 | O=C1NC2(CCN(C(=O)Cc3ccccc3)CC2)Nc2cc(Cl)ccc21 | -2.47%
15 | O=C(CCc1nnc2n(CCc3ccccc3)c(=O)c3ccccc3n12)NCCN1CCCC1 | 13.7%
16 | COc1cccc(-c2cc(C(=O)N3CCN(c4ccc(N5CCOCC5)nn4)CC3)[nH]n2)c1 | 33.1% (active)
17 | Cc1ccccc1CNC(=O)Cn1c(=O)ccn(Cc2ccc(F)cc2)c1=O | 42.9% (active)
18 | COc1ccc(-c2nc(-c3nnn(Cc4cccc(F)c4)c3C)no2)cc1 | -0.491%
19 | CCC(Oc1ccccc1)C(=O)NCc1ccc2c(c1)OCO2 (stereo not drawn) | -0.19%
20 | COc1ccc(NC(=O)c2c(N3CCCC3=O)c3cc(F)ccc3n2C)cc1Cl | -15.2%
21 | COc1ccc(OCC(=O)Nc2noc(-c3ccccc3)n2)cc1 | 23.8%
22 | O=C(c1cccnc1)N1CC[C@@H]2CNS(=O)(=O)[C@@H]2CC1 | -5.34%

Row | SMILES | inhibition
23 | Cc1ccccc1CNC(=O)C1CCN(c2cnc3nccnc3c2)CC1 | -13%
24 | COc1ccc(-c2cc(C(F)F)n3ncc(C(=O)N(C)Cc4c(C)nn(C)c4C)c3n2)cc1 | -8.87%
25 | COCCCNC(=O)[C@H](Cc1ccccc1)NC(=O)N1CCn2c1nc1ccccc12 | -0.405%
26 | CN1CC(c2ncn[nH]2)c2cc(C(=O)NCc3cccc(F)c3)ccc21 (stereo not drawn) | 8.47%
27 | CC(C)(C)n1nc(C2CC2)c(Br)c1NC(=O)c1ccccc1F | 93.7% (active)
28 | CCS(=O)(=O)Nc1cc(S(=O)(=O)Nc2cc(Cl)ccc2Cl)ccc1N1CCOCC1 | -13%
29 | COc1ccc(CNC(=O)CCc2c(C)nn(-c3cc(N(C)C)ncn3)c2C)cc1 | -0.38%
30 | O=C(CN1C(=O)c2cccnc2Sc2ccccc21)Nc1ccc(F)cc1F | -19.9%
31 | Cc1cc(C)nc(N(C(=O)C2CC2)c2ccc(OC(F)(F)F)cc2)n1 | 1.83%
32 | Cn1nccc1-c1cccc(-c2noc(-c3ccoc3)n2)c1 | -3.53%
33 | CC(=O)NC(Cc1ccccc1C)C(=O)NC1CCN(C(=O)Nc2cccc(C)c2)CC1 (stereo not drawn) | 1.56%
34 | CCOC(=O)c1[nH]c2cc(OC)c(OC)cc2c1NC(=O)c1cc2cccc(OC)c2o1 | -23.6%
35 | O=C(Cc1ccc(Cl)cc1)N1CCC2(CN(Cc3ccc(O)cc3)C2)C1 | -0.288%
36 | CC1=C(c2ccc(F)cc2)S(=O)(=O)N=C1Nc1ccccc1Cl | 22.6%
37 | Cc1ccc(Cn2cc(C(=O)O)c(S(=O)(=O)N3CCOCC3)n2)cc1 | -22.5%
38 | O=C(NCc1ccccc1)c1noc2c1CCc1sccc1-2 | 4.73%
39 | CC(=O)Nc1ccc(-n2cnc(C(=O)N3CCN(c4cccc(C)c4)CC3)c2)nc1 | -7.95%
40 | CCc1nc(SCC(=O)Nc2cccc3ccccc23)c2oc3ccccc3c2n1 | 30.1% (active)
41 | O=c1c2ccccc2ncn1Cc1noc(-c2ccccc2F)n1 | -0.0976%
42 | O=C(N[C@@H]1C[C@@H](Oc2cccnc2)[C@H](O)[C@H]1N1CCCCC1)c1cnco1 | -6.77%
43 | COc1ccc(C(=O)N2CC(=O)N(Cc3ccccc3)CC(O)C2)cc1 (stereo not drawn) | -3.64%
44 | Cc1nc(SCC#N)c2oc3ccccc3c2n1 | 60.3% (active)

Row | SMILES | inhibition
45 | CC(C)c1ccc(OCC(=O)NCc2nnnn2-c2ccc(Cl)cc2)cc1 | 11.8%
46 | Cc1ccc(CN2CCC(N3CCN(C(=O)c4c(C)nn(C)c4C)CC3=O)CC2)cc1 | 2.05%
47 | Cc1cc2nc(Cc3ccccc3)cc(=O)n2[nH]1 | -11.5%
48 | Cc1ccc(NC(=O)CCC(=O)N(c2ccccc2)c2ccccc2)cc1Cl | 6.95%
49 | CNC(=O)C1CCN(c2nc3ccc(-c4ccccc4F)nc3s2)CC1 | 15.7%
50 | COc1ccccc1CNC(=O)c1ccc2c(c1)CCN2C(=O)C1CC1 | -10.3%
51 | CCOc1ccc(Nc2nc(O)c(CC(=O)Nc3cccc(C)c3)s2)cc1 | 7.74%
52 | O=C(COc1ccc2oc3c(c2c1)CCCC3)Nc1ccccn1 | 70.8% (active)
53 | CC(C)NC(=O)N1CCCN(C2CCN(Cc3ccccc3)C2=O)CC1 (stereo not drawn) | -36.9%
54 | CCOC(=O)c1cnn(-c2ncc(C(=O)OC)c(C(F)(F)F)n2)c1C(F)(F)F | 3.18%
55 | O=c1[nH]c(-c2ccncc2)nc2c1CCN(Cc1cn[nH]c1-c1ccc(Cl)cc1)C2 | -0.0464%
56 | O=C(CSc1ncc(-c2ccc(F)cc2)[nH]1)N1CCCC1 | 2.63%
57 | CNC(=O)[C@@]12CCC3(CCN(C(=O)c4cc(C)on4)CC3)[C@@H]1CN(C)C2 | 3.02%
58 | Cc1ccc(N2CC(c3nnc(NC(=O)CCCc4ccccc4)s3)CC2=O)cc1 (stereo not drawn) | -6.98%
59 | CC(C)c1ccc(S(=O)(=O)N[C@H](C)C(=O)NCc2cscn2)cc1 | 6.37%
60 | CCCCOc1ccc(-c2nnc(-c3ccccc3Br)s2)cc1 | 4.93%
61 | CCOc1ccc(NC(=O)Cn2cc(C(=O)c3ccc(Cl)cc3)c(=O)c3cc(OC)ccc32)cc1 | 57.1% (active)
62 | Cc1ccc(CNC(=O)c2ccc(-c3cccnc3)nc2)cc1 | 9.44%
63 | COc1ccc(-c2nnc(-c3cccc(S(=O)(=O)N4CCCC4)c3)o2)cc1 | 13.3%
64 | Cc1c(Cl)cccc1NC(=O)C(=O)c1cn(CC(=O)N2CCOCC2)c2ccccc12 | -0.359%
65 | O=C(c1cc(Cl)ccc1F)N1CCC(c2nc(C3CC3)n[nH]2)CC1 | -2.96%
66 | Cc1ccccc1NC(=O)Cc1csc2nc(-c3ccc(F)cc3)cn12 | 86% (active)

Row | SMILES | inhibition
67 | Cc1cccc(-c2nnc3ccc(N4CCC(C(=O)NC(C)Cc5ccco5)CC4)nn23)c1 (stereo not drawn) | 48.5% (active)
68 | Cc1ccc(-c2nc3c4c(C)c(C)n(-c5cccnc5)c4ncn3n2)cc1 | 17%
69 | CCC(C(=O)Nc1ccc(-c2cn3cccnc3n2)cc1)c1ccccc1 (stereo not drawn) | 45.8% (active)
70 | COc1ccccc1CNC(=O)C1CCN(S(C)(=O)=O)c2ccccc2O1 (stereo not drawn) | 1.45%
71 | CCCc1nc2sc3c(N4CCC(C)CC4)ncnc3c2c2c1CCC2 | -14.3%
72 | Cc1nc(SCc2ccc([N+](=O)[O-])cc2)c2oc3ccccc3c2n1 | 12.4%
73 | COc1cccc(NC(=O)C2Cc3ccccc3N2C(=O)c2ccccc2)c1 (stereo not drawn) | 57.8% (active)
74 | CCN1[C@H]2CCN(C(=O)C3(C#N)CC3)CC[C@@H]2Oc2ccccc2S1(=O)=O | -12.7%
75 | CC1(C(=O)NC2CCCC2)Cn2c(cc3ccccc32)C(=O)N1c1ccc(F)cc1 (stereo not drawn) | 62.5% (active)
76 | CC(NC(=O)c1csc(C(=O)NC2CC2)n1)c1ccc(F)cc1 (stereo not drawn) | 7.32%
77 | CC(C)=CCC(O)C1=CC(=O)c2c(O)ccc(O)c2C1=O (stereo not drawn) | 95.2% (active)
78 | CCc1nnc(NC(=O)C2CCN(C(=O)c3ccc(F)cc3)CC2)s1 | 5.9%
79 | CCN(CC)c1nc2ccccc2nc1C(=O)Nc1ccc(N2CCOCC2)cc1 | -6.91%
80 | CCOc1ccccc1NC(=O)Cn1c(=O)n(-c2ncccc2C(=O)OC)c(=O)c2cccnc21 | -0.0478%
81 | COc1ccccc1NC(=O)N1CCN(Cc2nc3ccccc3o2)CC1 | -4.24%
82 | CC(C)(C)C(=O)OCc1noc(-c2ccccc2)n1 | 16.8%
83 | COc1cccc(-n2nnc(-c3nnc(-c4ccccc4)o3)c2C)c1 | 54.7% (active)
84 | O=C(Nc1ccc(-c2nc3cccnc3s2)cc1)C(c1ccccc1)c1ccccc1 | -146%
85 | Cc1cc2nc(N3CCOCC3)n(CC(=O)Nc3ccccc3F)c(=O)c2n1C | 36% (active)
86 | CCN(CC)c1ccc2ccc(C(=O)NCCc3ccccn3)cn12 | -61.8%
87 | O=C(c1ccc(N2CCCC2)nn1)N1CCN(c2ccccn2)CC1 | -6.98%
88 | CNC(=O)c1cc(-c2ccccc2)c(N2CCOCC2)s1 | 2.58%
